The inhibition is the change of the read-out against control, counted positive when it falls.

Data on 62 molecules can be found in PubChem BioAssay AID1863 (Southern Research Specialized Biocontainment Screening …, 2009).

Values joined by “and” are separate entries in the source; they are usually repeats but may differ in a detail not shown here. Equal entries are not always repeated. The whole screen tested about 300,000 compounds, of which about 480 (0.16%) were called active. Only a sample is shown. Potency and affinity values are given separately. Unmarked numbers belong to inactive results.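 Rule for the calls: active = inhibition over 29.93%, a cutoff 3 SD above the screen mean, later confirmed by dose response; inconclusive = inhibition over 29.93% but no dose response follow-up; inactive = inhibition at most 29.93% or unconfirmed.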

This experiment in a line: inhibitors of PhoP regulon expression, primary screen, Salmonella Typhimurium, GFP reporter (AID 1863).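 Note: 0% = low Mg2+ inducing control and 100% = high Mg2+ repressing control.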 The following applies: S. Typhimurium PhoP-regulated promoter GFP reporter, 4 h; at 50 µM; stronger effect = higher value.
Consider `CC(=O)C[C@H]1c2cc(C(F)(F)F)ccc2S(=O)(=O)N1c1ccc(N(C)C)cc1`, for which the inhibition was -9.83%. `Cc1c(N2C(=O)c3ccc(Br)cc3C2=O)c(=O)n(-c2ccccc2)n1C`: the inhibition is 2.78%. Take `C=CCNC(=S)N1CCN(c2ncc3c(=O)c(C(=O)O)cn(CC)c3n2)CC1`: the inhibition was 14%. To `CCCCCCCCC(=O)N1CCN(c2cc3c(cc2F)c(=O)c(C(=O)O)cn3CC)CC1` belongs 1.94%; to `CCCCCCCC(=O)N1CCN(c2cc3c(cc2F)c(=O)c(C(=O)O)cn3CC)CC1`, 9.66%; to `CCOC(=O)c1cn(CC)c2cc(N3CCN(C)CC3)c(F)cc2c1=O`, 0.76%. To `CCCCCCn1cc(C(=O)O)c(=O)c2cc(F)c(N3CCN(C(=O)OCC)CC3)cc21` belongs 5.63%.

On to `CCn1cc(C(=O)O)c(=O)c2cnc(N3CCN(C(=S)Nc4ccccc4)CC3)nc21`, for which the inhibition was 5.11%. As to `O=C(N/N=C1\CC2CC=CC12)c1ccccc1Cl` (configuration not stated), the inhibition was -4.57%. For `CC1(C)C(=O)Nc2ccccc2N1C(=O)c1ccc([N+](=O)[O-])cc1` the value was 7.48%; for `CCS(=O)(=O)N1CCCC(C(=O)NCC2CCCO2)C1` (configuration not stated), 9.13%; for `COCCn1c(SCc2nnc(-c3ccccc3)o2)nc2sc3c(c2c1=O)CCC3`, 1.92%. Turning to `O=C(NCc1cccnc1)/C(=C/c1ccco1)NC(=O)c1ccccc1`, the inhibition is -2.07%. To `CCOc1ccc(C(=O)OCC(=O)NCCCc2ccccc2)cc1` belongs -6.34%; to `COCCN1C=C2C(=O)C(C)(OC(=O)C3CCCC3)C(=O)C(c3ccccc3)=C2C=C1CCCC(=O)OC` (configuration not stated), 0.275%. For `O=C(c1ccc(NS(=O)(=O)c2ccc3c(c2)OCCO3)cc1)N1CCCCC1` the value was -6.01%.

Regarding `Cn1cc(S(=O)(=O)NC2CCCCC2)c(=O)n(C)c1=O`, the inhibition was -6.38%. To `Cc1cc(C)nc(/N=C(\N)N(Cc2ccccc2)Cc2ccccc2)n1` belongs -3.9%. For `COc1ccc(/C=N/NS(=O)(=O)c2ccc(C)cc2)cc1OC(=O)c1ccccc1` the value was -3.56%; for `CCCCCCn1cc(C(=O)O)c(=O)c2cc(F)c(N3CCN(C)CC3)cc21`, -2.32%; for `O=C(O)c1cn(C2CC2)c2cc(N3CCN(S(=O)(=O)c4ccc5c(c4)OCCO5)CC3)c(F)cc2c1=O`, 28.5%. To `CCN(C(=O)COC(=O)c1ccc(C)c(S(=O)(=O)N2CCCCC2)c1)C1CCS(=O)(=O)C1` (configuration not stated) belongs -0.22%; to `CC(Oc1ccccc1)C(=O)N=C1SC2CS(=O)(=O)CC2N1c1cccc(F)c1` (configuration not stated), -0.94%. For `COc1ccc(S(=O)(=O)N(C)c2ccc(C(=O)NCC3CCCO3)cc2)cc1` (configuration not stated), the inhibition was 15.5%.

For the molecule `CN(C)NC1CC(=O)N(c2ccccc2)C1=O` (configuration not stated), the inhibition is -0.29%. For `CCOP(=O)(OCC)C(C)(C)NC(=O)c1cc([N+](=O)[O-])cc([N+](=O)[O-])c1` the value was -1.13%.

For the molecule `O=C1Nc2ccccc2C1=O`, the inhibition was 6.44%. Turning to `O=C1C(O)=C(O)C(=O)c2ccccc21`, the inhibition was 9.48%. To `COC(=O)C1=C(SC)N(c2ccccc2)C(c2ccccc2)CC1=O` (configuration not stated) belongs 11.8%; to `NC(=O)C[n+]1ccc(/C=N/O)cc1`, -4.29%; to `CCCCCCCCCCCCCCCC[n+]1ccc(C(N)=O)cc1`, 20.5%. Consider `CCS(=O)(=O)N1CCCC(C(=O)NCCCOC)C1` (configuration not stated), for which the inhibition was -8.48%. For `CC1(N(O)/C=C2\C=CC=CC2=O)CCCCC1=O` (configuration not stated) the value was -4.1%.

As to `COC(=O)CCC(=O)Nc1ccccc1C(N)=O`, the inhibition is 15.3%. For `CN(C)S(=O)(=O)c1cccc(NC(=S)N/N=C/c2ccc(O)c(O)c2O)c1` the value was -0.51%. To `COc1ccc(O)c(/C=N/NC(=S)Nc2cccc(S(=O)(=O)N(C)C)c2)c1` belongs 22.2%; to `Cc1ccc(Nc2nc(N)c([N+](=O)[O-])c(NCc3ccccc3)n2)cc1`, -2.58%; to `O=C1C(=O)c2ccc(-c3ccccc3)cc2-c2ccccc21`, -10.4%. To `Nc1ccc2c(c1)C(=O)c1ccccc1C2=O` belongs 8.76%.

With `CC(=O)Nc1ccc(S(=O)(=O)N2C(C)CCCC2C)cc1` (configuration not stated), the inhibition was 11.1%. To `COc1cc(/C=N/NC(=O)Cn2nnc3ccccc32)ccc1O` belongs -5.12%; to `COc1ccc(/C=N/NC(=O)Cn2nnc3ccccc32)cc1OC`, -6.81%. For `COCCNC(=O)C1CCC(Cn2c(=S)[nH]c3ccccc3c2=O)CC1` (configuration not stated) the value was 4.17%. To `Cc1ccc2oc(=O)c(/C=C(\O)C(C)(C)C)nc2c1` belongs -0.34%; to `CC(C)(C)/C(O)=C/c1nc2ccccc2oc1=O`, -5.43%; to `CC(=O)Nc1ccc(CN(C)CC2CCCN(CCc3cccc(C(F)(F)F)c3)C2)cc1` (configuration not stated), 8.69%. As for `COc1ccccc1N=CC=C1OC(C)(C)C(C)(C)O1`, the inhibition was -3.09%. For `CCC[C@@H](CNC)NC[C@H](Cc1ccccc1)NCCCCc1ccccc1` the value was 3.18%.

In the case of `CCC[C@H](CN[C@@H](CNC)[C@H](C)CC)NCCc1cc(C(F)(F)F)cc(C(F)(F)F)c1`, the inhibition is 19.5%. To `CC(Cc1cccc(C(F)(F)F)c1)NCCOC(=O)c1ccccc1` (configuration not stated) belongs -9.48% and -7.52%; to `CNC[C@@H](C)NC[C@@H](Cc1ccccc1)NCCc1ccccc1`, 9.81%.

In the case of `Cc1ccccc1-c1noc(CCC(=O)NCC2CCCO2)n1` (configuration not stated), the inhibition was 6.26%. For `O=C1OCCC/C1=C\c1ccc2c(c1)OCO2` the value was 1.4%; for `O=C(Cc1nc2ccccc2[nH]1)c1cccc([N+](=O)[O-])c1`, -11.1%.

Regarding `CCC(=O)N1C(=O)C2(Nc3ccccc3N2)c2ccccc21`, the inhibition was -1.88%. Turning to `CC(C)(C)c1ccc(NC(=O)COC(=O)c2ccc(NS(=O)(=O)c3ccc(F)c(F)c3)cc2)cc1`, the inhibition was 1.23%. For `CCCOc1ccc(Cc2nc(N)nc(N)n2)cc1` the value was 20.1%. To `COc1cc(C)c(Cc2cnc(N)nc2N)cc1OC` belongs -1.03%; to `CCCCOc1ccc(CN(C)c2ncnc(N)n2)cc1`, -10.1%. To `COc1ccc(Cc2c(N)nc(N)nc2N)cc1` belongs 2.89%; to `CC(C)Oc1ccc(Cc2cnc(=S)[nH]c2N)cc1`, 5.16%. `Cc1cc(=O)[nH]c(Cc2ccc(OC(C)C)cc2)n1`: the inhibition is 10.3%.
